Assay results reported in the supplement of paper PMC10849652.
The full data set covers some 7,900 targets. This sample favours those with a hit. About 0.6% of all pairs of compound and target were hits.

How the values were obtained:
Test in all cases: log2 fold change, soluble protein after heating vs DMSO (PISA); higher = thermal stabilisation; K562 cells, 10 uM, 30 min; active = over 0.2 and 3.5 SD of the protein, either way, in both replicates (recomputed)
[1] = compound: C1=CC=C(C=C1)[C@H](COC2=CC3=C(C=C2)NC(=O)N3)NC(=O)C4=CC=CN(C4=O)CC5=CC(=C(C=C5)F)F
Method in brief: (§1)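 K562 cells at 2×10^6 cells/mL were treated for 30 min with 10 μM compound, and aliquots were heated for 3 min over 48°C-58°C before pooling. Extraction used PBS with 0.5% NP-40 at 4°C, and soluble protein was the supernatant after 21,000xg for 90 min, measured by TMTpro 16plex LC-MS/MS with channel sums equalised. Thermal stability values, relative to control samples and from duplicates, are log2 fold changes.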

[2] = compound: CC1=C(SC2=C1C(=N[C@H](C3=NN=C(N32)C)CC(=O)N)C4=CC=C(C=C4)Cl)C
Method in brief: as §1

[3] = compound: CC1=C2C(=CC=C1)N=C(N(C2=O)C3=CC=CC=C3C)CN4C=NC5=C(N=CN=C54)N
Method in brief: as §1

[4] = compound: Cc1sc2c(c1C)C(c1ccc(Cl)cc1)=N[C@@H](CC(=O)OC(C)(C)C)c1nnc(C)n1-2
Method in brief: as §1

[5] = compound: c1ccc([C@@H]2C[C@H]2NC2CCNCC2)cc1
Method in brief: as §1

Measured: log2 fold change

PLD3 (UniProt Q8IV08)
inactive: [1] 0.022 | [2] 0.058 | [3] 0.033 | [4] 0.017 | [5] 0.009

PDE4A (UniProt P27815)
UniProt P27815, sequence (P27815 whole entry, looked up): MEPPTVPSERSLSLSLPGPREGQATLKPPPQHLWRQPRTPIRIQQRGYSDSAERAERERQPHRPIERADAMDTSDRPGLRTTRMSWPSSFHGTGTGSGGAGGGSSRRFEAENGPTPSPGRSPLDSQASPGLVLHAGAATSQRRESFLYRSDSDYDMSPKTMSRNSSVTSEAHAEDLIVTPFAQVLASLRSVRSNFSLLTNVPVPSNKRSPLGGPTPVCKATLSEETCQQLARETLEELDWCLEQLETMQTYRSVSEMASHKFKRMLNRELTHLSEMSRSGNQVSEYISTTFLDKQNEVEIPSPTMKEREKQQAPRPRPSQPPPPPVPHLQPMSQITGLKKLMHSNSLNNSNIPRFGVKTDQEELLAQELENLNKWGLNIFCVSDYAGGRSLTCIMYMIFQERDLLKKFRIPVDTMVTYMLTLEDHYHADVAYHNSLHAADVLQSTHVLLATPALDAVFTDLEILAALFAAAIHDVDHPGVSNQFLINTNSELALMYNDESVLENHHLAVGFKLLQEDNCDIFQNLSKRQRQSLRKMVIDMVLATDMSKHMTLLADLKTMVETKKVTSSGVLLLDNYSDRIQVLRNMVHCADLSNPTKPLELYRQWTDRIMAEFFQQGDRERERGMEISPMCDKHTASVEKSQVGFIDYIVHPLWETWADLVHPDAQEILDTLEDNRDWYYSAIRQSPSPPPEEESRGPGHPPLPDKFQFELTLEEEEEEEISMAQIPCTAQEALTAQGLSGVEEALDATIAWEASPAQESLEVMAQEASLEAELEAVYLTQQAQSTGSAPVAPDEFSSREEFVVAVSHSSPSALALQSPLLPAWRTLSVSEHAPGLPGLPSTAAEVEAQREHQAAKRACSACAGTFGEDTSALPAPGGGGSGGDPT
inactive: [1] -0.11 | [2] 0.128 | [3] 0.102 | [4] -0.112 | [5] 0.201

PML (UniProt P29590)
inactive: [1] -0.008 | [2] -0.054 | [3] 0.002 | [4] -0.005 | [5] 0.001

PRKCG (UniProt P05129)
inactive: [1] -0.216 | [2] -0.025 | [3] 0.033 | [4] -0.017 | [5] 0.077

POLR3K (UniProt Q9Y2Y1)
UniProt Q9Y2Y1, sequence (Q9Y2Y1 whole entry, looked up): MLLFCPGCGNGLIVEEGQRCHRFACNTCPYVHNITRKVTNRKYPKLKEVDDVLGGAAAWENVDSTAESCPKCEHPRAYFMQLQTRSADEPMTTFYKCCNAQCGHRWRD
inactive: [1] -0.009 | [2] -0.008 | [3] -0.029 | [4] 0.021 | [5] 0.056

PARP1 (UniProt P09874)
inactive: [1] -0.098 | [2] 0.027 | [3] 0.182 | [4] -0.069 | [5] -0.101

PDSS2 (UniProt Q86YH6)
UniProt Q86YH6, sequence (Q86YH6 whole entry, looked up): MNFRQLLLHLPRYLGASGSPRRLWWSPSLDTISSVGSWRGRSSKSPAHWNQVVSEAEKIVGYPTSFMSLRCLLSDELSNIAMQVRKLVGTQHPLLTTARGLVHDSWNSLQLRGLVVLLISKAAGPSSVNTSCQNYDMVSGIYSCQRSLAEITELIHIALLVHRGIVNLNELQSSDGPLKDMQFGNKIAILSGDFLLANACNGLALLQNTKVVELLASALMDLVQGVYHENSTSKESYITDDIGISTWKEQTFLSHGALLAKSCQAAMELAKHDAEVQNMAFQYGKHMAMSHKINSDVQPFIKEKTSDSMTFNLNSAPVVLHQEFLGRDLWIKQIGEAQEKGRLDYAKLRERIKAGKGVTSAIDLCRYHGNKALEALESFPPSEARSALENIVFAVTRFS
inactive: [1] -0.066 | [2] 0.052 | [3] 0.085 | [4] 0.005 | [5] 0.094

PELP1 (UniProt Q8IZL8)
inactive: [1] 0 | [2] 0.006 | [3] -0.028 | [4] -0.044 | [5] -0.013

PCBP1 (UniProt Q15365)
inactive: [1] -0.045 | [2] 0.047 | [3] 0.048 | [4] -0.03 | [5] 0

PHF5A (UniProt Q7RTV0)
inactive: [1] 0.048 | [2] -0.024 | [3] 0.018 | [4] 0.002 | [5] 0.018

PTRH2 (UniProt Q9Y3E5)
UniProt Q9Y3E5, sequence (Q9Y3E5 whole entry, looked up): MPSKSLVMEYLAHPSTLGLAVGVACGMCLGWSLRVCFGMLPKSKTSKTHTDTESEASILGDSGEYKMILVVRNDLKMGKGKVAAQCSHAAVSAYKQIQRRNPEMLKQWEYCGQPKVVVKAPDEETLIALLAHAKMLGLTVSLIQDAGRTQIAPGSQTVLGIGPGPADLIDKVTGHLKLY
inactive: [1] 0.018 | [2] 0.068 | [3] 0.019 | [4] -0.106 | [5] -0.02

PTPN23 (UniProt Q9H3S7)
inactive: [1] -0.038 | [2] 0.048 | [3] 0.054 | [4] 0 | [5] 0.038

PIP4P1 isoform 2 (UniProt Q86T03)
inactive: [1] -0.016 | [2] -0.106 | [3] -0.118 | [4] -0.002 | [5] 0.05

PRIM2 (UniProt P49643)
UniProt P49643, sequence (P49643 whole entry, looked up): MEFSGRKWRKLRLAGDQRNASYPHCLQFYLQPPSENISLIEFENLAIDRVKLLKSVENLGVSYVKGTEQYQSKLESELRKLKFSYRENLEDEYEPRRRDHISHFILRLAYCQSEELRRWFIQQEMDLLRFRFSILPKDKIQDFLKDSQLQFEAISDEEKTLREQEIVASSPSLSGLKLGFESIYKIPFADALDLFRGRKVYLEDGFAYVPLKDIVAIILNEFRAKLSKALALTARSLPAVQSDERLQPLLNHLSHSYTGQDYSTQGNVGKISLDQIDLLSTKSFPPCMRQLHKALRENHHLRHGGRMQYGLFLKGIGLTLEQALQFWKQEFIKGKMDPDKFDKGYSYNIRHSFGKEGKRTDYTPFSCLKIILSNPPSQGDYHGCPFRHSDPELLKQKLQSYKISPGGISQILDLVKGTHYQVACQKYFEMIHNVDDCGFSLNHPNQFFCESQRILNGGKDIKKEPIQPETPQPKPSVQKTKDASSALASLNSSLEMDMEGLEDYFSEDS
inactive: [1] -0.07 | [2] 0.063 | [3] 0.189 | [4] 0.014 | [5] -0.092

PSMC5 (UniProt P62195)
inactive: [1] 0.017 | [2] -0.087 | [3] -0.045 | [4] 0.006 | [5] 0.01

PPT2 isoform 3 (UniProt Q9UMR5)
inactive: [1] 0.015 | [2] -0.062 | [3] -0.011 | [4] -0.053 | [5] 0.03

PUM1 isoform 3 (UniProt Q14671)
UniProt Q14671, sequence (Q14671 whole entry, looked up): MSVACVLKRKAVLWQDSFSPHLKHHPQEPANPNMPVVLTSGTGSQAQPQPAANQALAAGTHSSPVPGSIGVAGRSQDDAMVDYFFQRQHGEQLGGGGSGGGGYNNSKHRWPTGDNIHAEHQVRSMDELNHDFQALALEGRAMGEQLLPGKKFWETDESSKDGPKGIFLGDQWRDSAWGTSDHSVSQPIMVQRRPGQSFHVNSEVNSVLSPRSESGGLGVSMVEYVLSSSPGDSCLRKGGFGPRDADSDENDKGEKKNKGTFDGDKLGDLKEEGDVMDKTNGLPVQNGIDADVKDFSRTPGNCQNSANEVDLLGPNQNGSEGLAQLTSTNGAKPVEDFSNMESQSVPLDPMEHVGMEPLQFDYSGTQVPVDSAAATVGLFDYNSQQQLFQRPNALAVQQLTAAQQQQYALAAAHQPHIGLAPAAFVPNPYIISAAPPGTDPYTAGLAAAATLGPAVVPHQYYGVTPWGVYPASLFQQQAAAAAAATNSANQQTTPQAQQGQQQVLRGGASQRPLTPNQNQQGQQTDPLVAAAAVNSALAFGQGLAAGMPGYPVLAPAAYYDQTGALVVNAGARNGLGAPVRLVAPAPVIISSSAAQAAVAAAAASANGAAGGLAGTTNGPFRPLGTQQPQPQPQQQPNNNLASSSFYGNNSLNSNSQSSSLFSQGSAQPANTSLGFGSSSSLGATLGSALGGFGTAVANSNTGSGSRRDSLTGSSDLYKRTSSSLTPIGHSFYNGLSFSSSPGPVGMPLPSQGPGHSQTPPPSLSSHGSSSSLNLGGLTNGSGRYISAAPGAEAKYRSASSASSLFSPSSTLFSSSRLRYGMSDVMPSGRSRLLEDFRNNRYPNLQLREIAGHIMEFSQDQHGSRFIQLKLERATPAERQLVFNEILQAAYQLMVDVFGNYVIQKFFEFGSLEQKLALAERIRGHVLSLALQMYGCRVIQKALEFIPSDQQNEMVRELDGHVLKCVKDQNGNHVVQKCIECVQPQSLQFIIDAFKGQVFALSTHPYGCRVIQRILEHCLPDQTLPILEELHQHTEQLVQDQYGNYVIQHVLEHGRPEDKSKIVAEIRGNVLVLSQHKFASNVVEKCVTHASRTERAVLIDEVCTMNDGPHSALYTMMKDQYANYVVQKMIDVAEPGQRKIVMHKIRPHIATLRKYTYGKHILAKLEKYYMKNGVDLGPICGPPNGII
inactive: [1] 0.004 | [2] -0.036 | [3] 0.056 | [4] 0.025 | [5] -0.049

PARP16 isoform 3 (UniProt Q8N5Y8)
UniProt Q8N5Y8, sequence (Q8N5Y8 whole entry, looked up): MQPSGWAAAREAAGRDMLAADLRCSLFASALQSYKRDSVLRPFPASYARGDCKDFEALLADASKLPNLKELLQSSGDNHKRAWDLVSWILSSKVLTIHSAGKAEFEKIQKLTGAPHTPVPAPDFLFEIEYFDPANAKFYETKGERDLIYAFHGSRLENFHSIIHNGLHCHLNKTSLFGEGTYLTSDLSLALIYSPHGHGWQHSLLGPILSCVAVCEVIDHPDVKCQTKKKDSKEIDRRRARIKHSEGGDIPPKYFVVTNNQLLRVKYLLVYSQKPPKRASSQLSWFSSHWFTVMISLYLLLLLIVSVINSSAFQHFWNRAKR
inactive: [1] -0.019 | [2] -0.019 | [3] 0.012 | [4] -0.041 | [5] 0.001

PIK3C3 (UniProt Q8NEB9)
inactive: [1] -0.038 | [2] 0.005 | [3] 0.009 | [4] 0.009 | [5] -0.01

PRKCD (UniProt Q05655)
UniProt Q05655, sequence (Q05655 whole entry, looked up): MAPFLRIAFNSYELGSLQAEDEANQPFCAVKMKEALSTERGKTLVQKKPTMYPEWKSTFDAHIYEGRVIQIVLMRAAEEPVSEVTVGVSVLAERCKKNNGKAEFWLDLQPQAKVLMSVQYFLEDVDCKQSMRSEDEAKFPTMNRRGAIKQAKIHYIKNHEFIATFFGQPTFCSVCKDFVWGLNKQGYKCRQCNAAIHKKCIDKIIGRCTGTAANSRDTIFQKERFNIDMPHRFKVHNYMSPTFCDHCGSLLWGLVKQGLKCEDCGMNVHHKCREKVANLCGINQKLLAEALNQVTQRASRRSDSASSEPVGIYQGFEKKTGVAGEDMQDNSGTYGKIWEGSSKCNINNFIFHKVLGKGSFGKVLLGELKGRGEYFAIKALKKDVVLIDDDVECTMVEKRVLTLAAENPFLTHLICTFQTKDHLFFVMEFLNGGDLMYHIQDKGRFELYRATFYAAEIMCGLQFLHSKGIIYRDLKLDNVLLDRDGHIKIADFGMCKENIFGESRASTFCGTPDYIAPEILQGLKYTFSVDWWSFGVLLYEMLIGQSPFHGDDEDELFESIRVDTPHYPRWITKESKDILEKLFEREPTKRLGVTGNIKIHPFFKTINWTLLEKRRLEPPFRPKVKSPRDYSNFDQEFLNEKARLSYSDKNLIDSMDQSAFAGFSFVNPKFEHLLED
inactive: [1] -0.05 | [2] 0.082 | [3] 0.071 | [4] 0.004 | [5] -0.021

PJA2 (UniProt O43164)
inactive: [1] 0.005 | [2] -0.042 | [3] 0.021 | [4] 0.006 | [5] 0.024

POLD1 (UniProt P28340)
inactive: [1] 0.017 | [2] 0.019 | [3] 0.094 | [4] 0.048 | [5] 0

PYGB (UniProt P11216)
inactive: [1] 0.024 | [2] 0.037 | [3] 0.003 | [4] 0.015 | [5] -0.003

PSMC3 (UniProt P17980)
inactive: [1] 0.014 | [2] -0.083 | [3] -0.058 | [4] 0 | [5] 0
